PubChem BioAssay (NCI)
The panel holds about 79,000 compounds, 15% with a hit somewhere; the sample as a whole holds those more often. Active and inactive are the calls of the source. No stated cut-off is given here; in the data, active means growth inhibition above about 70%; inactive means the rest.

What was measured:
[1] = NCI Yeast Anticancer Drug Screen. Data for the rad50 strain (AID 155);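 further: 0% = growth of vehicle-only cultures of the same strain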; details: S. cerevisiae rad50 strain growth inhibition, active compounds read high
In short: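 Relative growth inhibition (compound vs vehicle) was measured in yeast with a defined repair-gene alteration.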

[2] = NCI Yeast Anticancer Drug Screen. Data for the mec2-1 strain (AID 157); details: S. cerevisiae mec2-1 strain, active compounds read high
In short: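 Strain: mec2-1 (DNA repair/cell cycle alteration). Compound exposure, then growth measured; inhibition expressed relative to vehicle.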

[3] = NCI Yeast Anticancer Drug Screen. Data for the sgs1 mgt1 strain (AID 161);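 further: 0% = growth of cultures given vehicle only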; details: S. cerevisiae sgs1 mgt1 strain, active compounds read high
In short: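 Inhibition of yeast growth, normalised to vehicle-treated controls, is reported for a strain bearing genetic alterations in DNA damage repair.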

[4] = NCI Yeast Anticancer Drug Screen. Data for the cln2 rad14 strain (AID 165);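 further: 0% = growth equal to vehicle treated cultures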; details: S. cerevisiae cln2 rad14 strain, active compounds read high
In short: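 Compounds are applied to the cln2 rad14 yeast strain, and growth is then compared with that of vehicle-treated cultures to give inhibition.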

[5] = NCI Yeast Anticancer Drug Screen. Data for the bub3 strain (AID 167); details: S. cerevisiae bub3 mutant strain, active compounds read high
In short: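 Screening used yeast with an engineered genetic alteration affecting cell cycle control. Compound-exposed cultures were compared with vehicle cultures, and reduced growth was taken as inhibition.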

[6] = NCI Yeast Anticancer Drug Screen. Data for the mlh1 rad18 strain (AID 175); details: S. cerevisiae mlh1 rad18 strain growth inhibition, active compounds read high
In short: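 Read-out is yeast growth inhibition, calculated against vehicle-only controls. The compound was applied to a strain engineered with DNA damage repair alterations.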

[7] = at 5.0 µM (retest, dose inferred, filed as 0.5)
[8] = at 50.0 µM (retest, dose inferred, filed as 5.0)

Measured: growth inhibition

ONC1=Nc2ccccc2OCc2cc(Br)c(Br)cc2COc2ccccc2N=C1NO
inactive: [1]; [7] 22% | [2]; [7] 19% | [3]; [7] 18% | [4]; [7] -1% | [5]; [7] 13% | [6]; [7] 31%
active: [1]; [8] 96% | [1]; at 50.0 µM 88% | [2]; [8] 98% | [2]; at 50.0 µM 91.1% | [3]; [8] 89% | [3]; at 50.0 µM 91.5% | [4]; [8] 81% | [4]; at 50.0 µM 89.4% | [5]; [8] 91% | [5]; at 50.0 µM 90.9% | [6]; [8] 97% | [6]; at 50.0 µM 87.9%

O/N=C(/C[N+]12CN3CN(CN(C3)C1)C2)c1ccc(I)cc1
active: [1]; at 50.0 µM 91.6% | [2]; at 50.0 µM 84% | [3]; at 50.0 µM 96.2% | [4]; at 50.0 µM 91.7% | [5]; at 50.0 µM 77.6% | [6]; at 50.0 µM 92%
inactive: [1]; [7] 0% | [1]; [8] 20% | [2]; [7] -4% | [2]; [8] 40% | [3]; [7] -4% | [3]; [8] 55% | [4]; [7] -1% | [4]; [8] 23% | [5]; [7] 1% | [5]; [8] 12% | [6]; [7] 12% | [6]; [8] 57%

O=C(NC(=O)C(F)(F)F)Nc1ccc(Cl)cc1
inactive: [1]; [7] 1% | [1]; [8] 0% | [1]; at 50.0 µM -35.8% | [2]; [7] -2% | [2]; [8] -8% | [2]; at 50.0 µM -1.15% | [3]; [7] 1% | [3]; [8] 1% | [3]; at 50.0 µM 9.75% | [4]; [7] 4% | [4]; [8] 0% | [4]; at 50.0 µM 57.1% | [5]; [7] -1% | [5]; [8] -2% | [5]; at 50.0 µM 18.9% | [6]; [7] -1% | [6]; [8] -1% | [6]; at 50.0 µM 0.8%

CCOc1nc(N)nc(C)c1N=Nc1ccc(Cl)cc1
active: [1]; [8] 76% | [1]; at 50.0 µM 95.5% | [3]; [8] 75% | [3]; at 50.0 µM 91.9% | [4]; at 50.0 µM 74.8% | [5]; at 50.0 µM 97.3% | [6]; [8] 88% | [6]; at 50.0 µM 89.6%
inactive: [1]; [7] 16% | [2]; [7] 4% | [2]; [8] 58% | [2]; at 50.0 µM 67.7% | [3]; [7] 14% | [4]; [7] -5% | [4]; [8] 35% | [5]; [7] -1% | [5]; [8] 19% | [6]; [7] 25%

Cc1ccc2sc(=S)sc2c1
inactive: [1]; [7] -2% | [1]; [8] 32% | [1]; at 50.0 µM 59.5% | [2]; [7] -3% | [2]; [8] 53% | [2]; at 50.0 µM 25.4% | [3]; [7] -2% | [3]; [8] 40% | [3]; at 50.0 µM 40.4% | [4]; [7] 0% | [5]; [7] 7% | [5]; [8] 65% | [6]; [7] -19% | [6]; [8] 69%
active: [4]; [8] 77% | [4]; at 50.0 µM 74.2% | [5]; at 50.0 µM 95.3% | [6]; at 50.0 µM 72.3%

N/C(=N\N=C\c1cc(I)cc(I)c1O)NO
active: [1]; [8] 98% | [1]; at 50.0 µM 95.5% | [2]; [8] 96% | [2]; at 50.0 µM 95.3% | [3]; [8] 98% | [3]; at 50.0 µM 97.6% | [4]; [8] 89% | [4]; at 50.0 µM 93.7% | [5]; [8] 99% | [5]; at 50.0 µM 96.7% | [6]; [8] 99% | [6]; at 50.0 µM 97.9%
inactive: [1]; [7] 11% | [2]; [7] 1% | [3]; [7] 2% | [4]; [7] 38% | [5]; [7] -2% | [6]; [7] 24%

CCCCCCCC(=O)N1CCCCC1CC (configuration not stated)
active: [1]; at 50.0 µM 72.1% | [3]; at 50.0 µM 73%
inactive: [1]; [7] -142% | [1]; [8] 14% | [2]; [7] -49% | [2]; [8] -30% | [2]; at 50.0 µM 25.6% | [3]; [7] -63% | [3]; [8] 24% | [4]; [7] -53% | [4]; [8] -68% | [4]; at 50.0 µM -6.15% | [5]; [7] -53% | [5]; [8] 17% | [5]; at 50.0 µM -9.4% | [6]; [7] -118% | [6]; [8] -64% | [6]; at 50.0 µM 24.2%

FC(F)(F)c1[nH]nc(-c2ccc(Cl)cc2)c1N=NN1CCOCC1
active: [1]; [7] 98% | [1]; [8] 96% | [1]; at 50.0 µM 94.6% | [2]; [7] 99% | [2]; [8] 94% | [2]; at 50.0 µM 95.8% | [3]; [7] 99% | [3]; [8] 94% | [3]; at 50.0 µM 95.4% | [4]; [7] 99% | [4]; [8] 98% | [4]; at 50.0 µM 91.2% | [5]; [7] 99% | [5]; [8] 98% | [5]; at 50.0 µM 82.5% | [6]; [7] 99% | [6]; [8] 97% | [6]; at 50.0 µM 93.6%

C(/C=C/CC=Nc1ccccc1)=Nc1ccccc1
inactive: [1]; [7] 3% | [1]; [8] 4% | [1]; at 50.0 µM 4.4% | [2]; [7] 2% | [2]; [8] 3% | [2]; at 50.0 µM 30.6% | [3]; [7] 0% | [3]; [8] 6% | [3]; at 50.0 µM 12.1% | [4]; [7] -4% | [4]; [8] -4% | [4]; at 50.0 µM 42.2% | [5]; [7] -4% | [5]; [8] -3% | [5]; at 50.0 µM -7.75% | [6]; [7] 7% | [6]; [8] 3% | [6]; at 50.0 µM -29.7%
